Measured values published in PubChem BioAssay AID504895 (National Center for Advancing Translational Sciences (NCATS), 2011).
Results filed as inconclusive are left out. Active and inactive are the calls of the source. Calls come from the whole dose curve; as a rule, active = well fitted curve in the direction sought with a large enough effect; inconclusive = small, poorly fitted or top-dose-only effect, or another doubt; inactive = no such curve, though single readings can be large or run the other way.

Molecular target: Protein phosphatase EYA2 (Homo sapiens) (UniProt O00167)
Experiment: Inhibitors of Eya2ED: Hit Confirmation in Primary Screen
Settings: Recombinant Eya2ED, OMFP fluorescence phosphatase assay; series mostly up to 76.9 µM
From the text: The Eya proteins (Eya1-4) were originally identified as essential co-activators of the Six1 transcription factor. […] Knockdown of Six1 decreases cancer cell proliferation and metastases in several different cancer models. […] A fluorescence-based HTS assay has been perfomed against the Molecular Libraries Small Molecule Repository (MLSMR) and has the AID 488837 in this database. After completion of the primary screen, hits were re-ordered and tested again in the primary screen in a 12 point titration. NIH Chemical Genomics Center [NCGC] NIH Molecular Libraries Probe Centers Network [MLPCN] MLPCN Grant: DA030559-01 Assay Submitter (PI): Rui Zhao, University of Colorado, Denver
The Eya2 enzyme was kindly provided by the laboratory of Dr. Rui Zhao. The 3-O-methyl-fluorescein phosphate (OMFP) substrate and all buffer reagents were purchased from Sigma Aldrich. qHTS Assay Setup: 1. Buffer- 50 mM HEPES pH 7.5, 50 mM NaCl, 5 uM MgCl2, 0.05% BSA, 1 mM DTT. 2. OMFP Stock- 10 mM solution prepared in 100% DMSO and stored in single use aliquots at -20C. Assay Procedure- 1. Dispense 1.5 ul per well of Eya2 at 0.2 uM in black medium binding 1536 well Greiner plate 2. Transfer 23 nl of compound and control compound (EGTA) to plate 3. Incubate at ambient for 10 minutes 4. Dispense 1.5 ul per well of OMFP at 50 uM 5. Incubate at ambient for 10 minutes 6. Read on ViewLux using Excitation = 485 nm, Emission = 525 nm

Sequence of Protein phosphatase EYA2 (Homo sapiens) (O00167 whole entry, looked up): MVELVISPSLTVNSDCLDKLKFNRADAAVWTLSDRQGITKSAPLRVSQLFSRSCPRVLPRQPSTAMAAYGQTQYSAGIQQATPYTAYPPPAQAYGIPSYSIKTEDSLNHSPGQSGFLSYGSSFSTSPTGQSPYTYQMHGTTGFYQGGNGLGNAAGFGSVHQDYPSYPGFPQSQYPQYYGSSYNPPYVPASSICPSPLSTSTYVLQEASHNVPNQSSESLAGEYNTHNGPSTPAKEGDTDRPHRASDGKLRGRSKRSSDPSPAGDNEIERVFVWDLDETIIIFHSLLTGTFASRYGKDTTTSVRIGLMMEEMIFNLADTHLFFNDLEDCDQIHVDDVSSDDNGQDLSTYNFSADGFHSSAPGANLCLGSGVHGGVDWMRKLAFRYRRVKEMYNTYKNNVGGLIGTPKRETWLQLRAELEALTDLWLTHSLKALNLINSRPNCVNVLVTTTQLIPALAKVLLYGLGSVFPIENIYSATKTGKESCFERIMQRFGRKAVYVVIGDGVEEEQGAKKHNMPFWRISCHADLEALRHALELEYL

Potency, inactive:
CO/N=C(\N)c1nonc1N
Cc1ccc(N(CC(=O)N2CCOCC2)S(C)(=O)=O)cc1Cl
CCOc1cc(C)c(Cl)cc1S(=O)(=O)NCc1ccco1
O=C(Cn1cccc(C(F)(F)F)c1=O)c1ccc(Cl)cc1
O=C(NC1CCCCC1)c1cc2nc3c(c(C(F)(F)F)n2n1)CCCC3
CCN(C(=O)COC(=O)c1cc(OC)c(OC)cc1[N+](=O)[O-])C1CCS(=O)(=O)C1 (stereo not given)
Cc1ccc(OCC(=O)N2c3ccccc3NC(=O)C2(C)C)c([N+](=O)[O-])n1
O=C(Cc1ccccc1F)NC1CCCN(Cc2ccc(Cl)cc2)C1 (stereo not given)
CS(=O)(=O)c1ccc2nc(NC(=O)c3cccc([N+](=O)[O-])c3)sc2c1
COC(=O)c1ccc(Cn2cc([N+](=O)[O-])cn2)cc1
CC(NC(=O)COC(=O)C1CC1C)c1cccc(Cl)c1 (stereo not given)
CCOc1ccc(S(=O)(=O)NC(C)C(=O)NCc2ccncc2)cc1 (stereo not given)
Cc1ccc(C(=O)NCc2ccc(Cl)cc2)o1
O=C(c1ccccc1Cl)N1CCN(C(=O)C2CCCO2)CC1 (stereo not given)
O=C(C1CCC(=O)N(C2CCCC2)C1)N1CCC(Oc2cccc(F)c2)CC1 (stereo not given)
Cn1cccc1CC(=O)NNC(=S)NC(=O)c1ccc(F)cc1
O=C(C1CCCN(Cc2ccccc2F)C1)N1CCc2ccccc2C1 (stereo not given)
Nc1ccccc1-c1nc2ccccc2[nH]1
CC[C@]12c3[nH]c4ccccc4c3CCN1C(=O)C(CC(=O)NCCc1ccccn1)C[C@@H]2C(=O)N1CCN(C(=O)c2ccco2)CC1 (stereo not given in full)
CC(NC(=S)NNS(=O)(=O)c1ccc(C(C)(C)C)cc1)c1ccccc1 (stereo not given)
COc1ccc(CC(=O)Nc2cccnc2)cc1
Cc1ccc(S(=O)(=O)NNC(=S)NCCc2ccccc2)cc1
COc1ccc(CCN=C(C)C2=C(O)C(c3ccccc3)OC2=O)cc1OC (stereo not given)
CSCC[C@H](NC(=O)[C@@H]1Cc2ccccc2CN1)C(=O)Nc1ccc2c(c1)OCCO2
O=C(N/N=C/c1ccc(Sc2ccccn2)o1)c1cc2ccccc2cc1O
Cc1nn(-c2nc(-c3ccco3)cc(C(F)(F)F)n2)c(C)c1Cl
NC(=O)C1CCN(CC(=O)Nc2ccc3c(c2)OCCO3)CC1
N=C(N)SCc1ncccc1O
O=C(C[C@H]1C/C=C/CC[C@H](Cc2ccc(F)cc2)C(=O)O[C@H](c2ccccc2)CNC1=O)NCCO
COc1cccc(-c2cc(C(F)(F)F)nc(N3CCN(c4ccccc4)CC3)n2)c1
C=CCC1(C#N)C(=S)NC(C)=C(C(=O)OCC)C1c1ccccc1 (stereo not given)
O=C(CCCN=C1NS(=O)(=O)c2ccccc21)OCc1ccc(F)cc1
Cn1cccc1C(=O)Nc1ccc(Cl)c(S(=O)(=O)N2CCCCC2)c1
Cc1ccc(Nc2nc(N)nc(CSc3ncccn3)n2)cc1
Cc1cc(C(=O)N/N=C/C=C/c2ccc3c(c2)OCO3)n[nH]1
O=C(NCCC1CCCCN1S(=O)(=O)c1ccccc1)C(=O)NCc1ccccn1 (stereo not given)
CC(C)(C)OC(=O)NCCCCCc1nnc(SCc2ccccc2F)o1
Cc1cc(/C=C2\SC(=S)NC2=O)cc(C)c1O
COC(=O)/C=C1\NCCNC1=O

Potency, active:
C#CCOCCOCCOCCNc1nc(N2CCN(C(=O)CCCCCCCCCCNC(=O)[C@H](CCCCN)n3cc(C)nn3)CC2)nc(N2CCN(C(=O)CCCCCCCCCCNC(=O)[C@H](CCCN=C(N)N)n3cc(C[C@@H](C)CC)nn3)CC2)n1 18.4 µM
